This note sets out measurements from PubChem BioAssay (Tox21).

Values joined by “and” are separate entries in the source; they are usually repeats but may differ in a detail not shown here. Equal values may be shown once. Values without a mark were called inactive. Inconclusive results are not listed. Active and inactive are the calls of the source. Calls come from the whole dose curve; as a rule, active = well fitted curve in the direction sought with a large enough effect in the repeat runs; inconclusive = weak or mixed curves; inactive = no such curve, though single readings can be large; an effect the other way counts as inactive or inconclusive.

Test [1] is described as follows: qHTS RealTime-Glo MT Cell Viability Assay in HepG2 cells - 40 hour (AID 1224870). Note: nearly all actives have a fitted effect of over 50% in size. Summed up:
(§1)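 HepG2 cells (600/well) mixed with RealTime-Glo MT reagent, settled 5 h at 37 C/5% CO2 before compound addition. Nonlytic NanoLuc luminescence from viable-cell prosubstrate reduction read repeatedly during 40 h treatment at 37 C.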

The nature of test [2]: A CellTox Green Cytotoxicity Assay to monitor cytotoxicity in HEK293 cells - 40 hour (AID 1224871). Note: nearly all actives have a fitted effect of over 45% in size. Summed up: (§2)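 Tox21 screen in HEK293: membrane-impermeant cyanine dye fluoresces on binding dead-cell DNA; compound pinned 5 h post-seeding, plates held at 37 C, signal read repeatedly through 40 h.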
The nature of test [3]: qHTS RealTime-Glo MT Cell Viability Assay in HEK293 cells - 16 hour (AID 1224872). Note: top concentration of the series differs between compounds; nearly all actives have a fitted effect of over 50% in size. Summed up:
(§3)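 Luminescence generated by NanoLuc from substrate produced by living HEK293 cells served as the viability signal. Each value reflects the reading at its stated time point during continuous 40 h compound exposure at 37 C.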
(In general: Quantitative high-throughput screening tests each substance at several concentrations.)

Test [4] can be described thus: qHTS RealTime-Glo MT Cell Viability Assay in HepG2 cells - 8 hour (AID 1224873). Note: nearly all actives have a fitted effect of over 55% in size. Summed up:
as §1

Test [5] is described as follows: qHTS RealTime-Glo MT Cell Viability Assay in HEK293 cells - 40 hour (AID 1224874). Note: nearly all actives have a fitted effect of over 50% in size. The settings on record: RealTime-Glo luminescence; max response: active compounds read low. Summed up:
(§4)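 HEK293 + NanoLuc + prosubstrate, 600 cells/well; 5 h, 37 C/5% CO2; compound 23 nL in DMSO by pintool; 37 C; luminescence read at 0, 8, 16, 24, 32 and 40 h time points.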

Test [6] is described as follows: A CellTox Green Cytotoxicity Assay to monitor cytotoxicity in HEK293 cells - 24 hour (AID 1224875). Note: series mostly up to about 77 µM; nearly all actives have a fitted effect of over 45% in size. An outline of the steps:
as §2

The nature of test [7]: A CellTox Green Cytotoxicity Assay to monitor cytotoxicity in HepG2 cells - 16 hour (AID 1224876). Note: nearly all actives have a fitted effect of over 45% in size. An outline of the steps: (§5)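 Measurements at 0, 8, 16, 24, 32 and 40 h of treatment captured CellTox Green fluorescence in HepG2 cells that had been co-plated with reagent and preincubated 5 h at 37 C/5% CO2.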
Test [8] is described as follows: qHTS RealTime-Glo MT Cell Viability Assay in HepG2 cells - 32 hour (AID 1224877). Note: nearly all actives have a fitted effect of over 55% in size. Summed up:
(§6)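 Tox21 10K library screened in qHTS format on HepG2 cells carrying RealTime-Glo reagents. Compounds were added after a 5 h preincubation, and the luminescent signal from continuous culture was measured repeatedly during 40 h treatment.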

Test [9] is described as follows: A CellTox Green Cytotoxicity Assay to monitor cytotoxicity in HepG2 cells - 40 hour (AID 1224879). Note: nearly all actives have a fitted effect of over 40% in size. Note: potency is the fitted concentration of half-maximal effect. An outline of the steps: as §5
Test [10] is described as follows: qHTS RealTime-Glo MT Cell Viability Assay in HEK293 cells - 0 hour (AID 1224880). Note: top concentration of the series differs between compounds; nearly all actives have a fitted effect of over 45% in size. Summed up:
as §4

Test [11] in a line: A CellTox Green Cytotoxicity Assay to monitor cytotoxicity in HEK293 cells - 32 hour (AID 1224881). Note: nearly all actives have a fitted effect of over 40% in size. An outline of the steps:
as §2

Test [12] is described as follows: A CellTox Green Cytotoxicity Assay to monitor cytotoxicity in HepG2 cells - 0 hour (AID 1224882). Note: nearly all actives have a fitted effect of over 35% in size. An outline of the steps:
as §5

A short description of test [13]: A CellTox Green Cytotoxicity Assay to monitor cytotoxicity in HepG2 cells - 32 hour (AID 1224883). Note: nearly all actives have a fitted effect of over 50% in size. Note: potency is the fitted concentration of half-maximal effect. An outline of the steps: as §5
Test [14] is described as follows: A CellTox Green Cytotoxicity Assay to monitor cytotoxicity in HEK293 cells - 8 hour (AID 1224884). Note: nearly all actives have a fitted effect of over 35% in size. An outline of the steps: as §2
Test [15] is described as follows: qHTS RealTime-Glo MT Cell Viability Assay in HepG2 cells - 16 hour (AID 1224885). Note: nearly all actives have a fitted effect of over 50% in size. Summed up: as §6
Test [16] can be described thus: qHTS RealTime-Glo MT Cell Viability Assay in HEK293 cells - 24 hour (AID 1224886). Summed up: as §3
Test [17] in a line: qHTS RealTime-Glo MT Cell Viability Assay in HEK293 cells - 8 hour (AID 1224887). Summed up: as §4
Test [18] can be described thus: A CellTox Green Cytotoxicity Assay to monitor cytotoxicity in HEK293 cells - 16 hour (AID 1224888). Note: nearly all actives have a fitted effect of over 35% in size. An outline of the steps:
as §2

A short description of test [19]: qHTS RealTime-Glo MT Cell Viability Assay in HepG2 cells - 0 hour (AID 1224889). Note: nearly all actives have a fitted effect of over 50% in size. Summed up: as §6
A short description of test [20]: A CellTox Green Cytotoxicity Assay to monitor cytotoxicity in HepG2 cells - 24 hour (AID 1224878). Note: nearly all actives have a fitted effect of over 45% in size. Note: potency is the fitted concentration of half-maximal effect. Summed up:
as §5
% is set by controls: 0 for no effect and ±100 for the full control effect.

As for `O=C(O)c1ccc([N+](=O)[O-])cc1`, the Potency entry in [1], in [2], in [3], in [4], in [6] and in test [7] was “inactive” in each case. The Potency result in test [8], in [9], in test [10], in test [11], in [12] and in [13] was “inactive” in each case. The Potency entry in [14], in test [15], in test [16], in test [17] and in [18] was “inactive” in each case. In addition, the max response in test [5] is 2.62% and 0.789%.
For the compound `Cc1cc(=O)[nH]c(C(C)C)n1`, the Potency result in test [1], in test [2], in test [3], in test [4], in test [6] and in test [7] was “inactive” throughout. Also, the Potency result in test [9], in test [10], in test [11], in [12], in [13] and in [14] was “inactive” each time. The Potency result in [15], in test [16], in test [17], in test [18] and in test [19] was “inactive” in each case. For the same compound, the max response in test [5] is 1.9% and -0.481%.
`O=C(c1ccc(O)cc1)c1ccc(O)cc1O`: the Potency entry in test [1], in [2], in [3], in test [4], in test [6] and in [7] was “inactive” each time. For the same compound, the Potency result in test [8], in test [20], in test [9], in test [10], in [11] and in test [12] was “inactive” throughout. For the same compound, the Potency result in test [13], in test [14], in [15], in test [16], in test [17] and in [18] was “inactive” each time. The Potency entry in [19] was “inactive”. The max response in test [5] is -21.4%.
For `CCCCCC/C=C/CCCCCCCC(=O)O`, the Potency result in [1], in test [2], in [3], in test [4], in test [6] and in test [8] was “inactive” throughout. In addition, the Potency result in test [20], in test [9], in test [11], in test [12], in [13] and in [14] was “inactive” throughout. Also, the Potency entry in test [15], in [16], in test [17], in test [18] and in [19] was “inactive” each time. The max response in test [5] was 2.68% and -1.87%.
For the compound `O=C1O[C@H](CO)[C@@H](O)[C@H](O)[C@H]1O`, the Potency result in test [1], in test [2], in test [3], in test [4], in [6] and in [7] was “inactive” in each case. Besides, the Potency result in test [8], in test [20], in [9], in test [10], in [11] and in test [12] was “inactive” throughout. For the same compound, the Potency entry in test [13], in [14], in [15], in test [16], in test [17] and in test [18] was “inactive” throughout. Also, the Potency result in [19] is “inactive”. For the same compound, the max response in test [5] was 1.84% and 0.71%.
On to `Cn1c([N+](=O)[O-])cnc1COC(N)=O`, for which the Potency entry in test [1], in [2], in test [3], in [4], in test [6] and in [7] was “inactive” in each case. Further, the Potency entry in [8], in [20], in test [9], in [11], in test [12] and in test [13] was “inactive” throughout. The Potency result in [14], in test [15], in test [16], in test [17], in test [18] and in test [19] was “inactive” in each case. In test [5], the max response was 0.779% and 12.4%.
Regarding `CC(C)n1c(/C=C/[C@@H](O)C[C@@H](O)CC(=O)O)c(-c2ccc(F)cc2)c2ccccc21`, the Potency entry in test [1], in test [2], in test [3], in test [4], in test [6] and in test [7] was “inactive” in each case. Besides, the Potency result in [8], in [10], in test [11], in test [12], in [14] and in test [15] was “inactive” throughout. Besides, the Potency entry in test [16], in [18] and in test [19] was “inactive” in each case. For the same compound, in test [5], the max response was -22.2% and 0.258%. Also, the Potency in [20] is 6.17 µM (active) and 10.7 µM (active); in test [9], 4.36 µM (active) and 9.52 µM (active); in test [13], 4.36 µM (active) and 9.52 µM (active).
Take `NCCNCCNCCNCCN`: the Potency entry in [1], in [2], in test [3], in test [4], in test [6] and in [7] was “inactive” throughout. Moreover, the Potency result in test [8], in [9], in test [10], in test [11], in test [12] and in test [13] was “inactive” each time. Besides, the Potency result in test [14], in [15], in test [16], in test [18] and in test [19] was “inactive” throughout. Also, the max response in test [5] is 1.39% and 5.6%.
For `O=C(O)c1cc(-c2ccccc2)nc2ccccc12`, the Potency result in test [1], in [2], in test [3], in test [4], in [6] and in [8] was “inactive” each time. Further, the Potency entry in test [20], in test [9], in test [10], in [11], in test [12] and in [13] was “inactive” throughout. Also, the Potency result in test [14], in test [15], in [16], in [17], in test [18] and in test [19] was “inactive” in each case. Also, the max response in [5] was -1.75% and 4.47%.
In the case of `CC(=O)Nc1ccc(C(=O)O)cc1`, the Potency result in test [1], in test [2], in [3], in [4], in test [6] and in test [7] was “inactive” throughout. Further, the Potency result in test [20], in test [9], in test [11], in test [12], in test [13] and in test [14] was “inactive” throughout. In addition, the Potency result in test [15], in test [16] and in test [18] was “inactive” in each case. Further, the max response in [5] is 0.373% and -0.782%.
With `Oc1ccc2ccccc2c1`, the Potency result in [1], in test [2], in test [3], in test [4], in test [6] and in [8] was “inactive” in each case. For the same compound, the Potency entry in [20], in test [9], in [10], in test [11], in test [12] and in test [13] was “inactive” in each case. For the same compound, the Potency result in test [14], in test [15], in [16], in test [17], in test [18] and in test [19] was “inactive” in each case. For the same compound, the max response in [5] was 17.4% and 0.276%.
As for `Cc1ccc(N)c(S(=O)(=O)O)c1`, the Potency result in test [1], in test [2], in [3], in test [4], in test [6] and in test [7] was “inactive” in each case. Moreover, the Potency entry in test [8], in test [20], in test [9], in [10], in test [11] and in test [12] was “inactive” in each case. Also, the Potency entry in test [13], in [14], in test [15], in test [16], in test [18] and in test [19] was “inactive” in each case. Also, the max response in test [5] is -4.11% and 2.65%.
